Measured values published in PubChem BioAssay (NCI).
Compounds without any hit were thinned out: in the full panel of roughly 83,000, 20% have a hit.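 Single-dose data. Exposure time 48 hours. Values below 10 considered active.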 Unmarked numbers belong to inactive results. Activity calls are given as the source filed them.

Tests used:
Assay in all cases: NCI-60 one-dose screen, 48 h (100 = growth as untreated, 0 = no growth, -100 = all killed)
Settings in all cases: 10 µM unless noted
NCI-H23 lung = test system: NCI-H23 lung
NCI-H226 lung = test system: NCI-H226 lung
NCI-H322M lung = test system: NCI-H322M lung
HOP-62 NSCLC = test system: HOP-62 NSCLC
NCI-H460 lung = test system: NCI-H460 lung
HOP-92 NSCLC = test system: HOP-92 NSCLC
A549/ATCC NSCLC = test system: A549/ATCC NSCLC
786-0 renal = test system: 786-0 renal
COLO 205 colon = test system: COLO 205 colon
NCI-H522 lung = test system: NCI-H522 lung

Row | Compound | growth (NCI-H23 lung) | growth (NCI-H226 lung) | growth (NCI-H322M lung) | growth (HOP-62 NSCLC) | growth (NCI-H460 lung) | growth (HOP-92 NSCLC) | growth (A549/ATCC NSCLC) | growth (786-0 renal) | growth (COLO 205 colon) | growth (NCI-H522 lung)
1 | C=C1CCC2C3(C)COC(c4ccccc4F)OC3CCC2(C)C1CC(O)C1=CCOC1=O (stereo not drawn) | 80% | 83.6% | 99.5% | 88.2% | 82.3% | 55.5% | 67.7% | 14.7% | 22.5% | 
2 | CC(=O)OC[C@@]1(C)C2CC[C@]3(C)C(CC=C4C5CC(C)(C)CC[C@]5(C(=O)Nc5ccc(C)cc5)CC[C@]43C)[C@@]2(C)C[C@@H](OC(C)=O)[C@@H]1OC(C)=O (stereo partly drawn) | 49.3% | 50.6% | 72.8% | 44.4% | 13.5% | 55.8% | 41.4% | 57.1% | 48.8% | 48.9%
3 | COc1ccc(C(=O)Nc2n[nH]c(Nc3ccccc3)c2C#N)cc1 | 110% | 117% | 106% | 124% | 101% | 125% | 117% | 104% | 106% | 
4 | CSc1ccc(NC(=O)c2ccc3nnn(/C(C#N)=C/c4ccccn4)c3c2)cc1 | -95.9% (active) | -94.9% (active) | 3.57% (active) | -58.1% (active) | -47.2% (active) | -77.6% (active) | -52.5% (active) | -98.1% (active) | -88.4% (active) | -95.4% (active)
5 | COc1cc(-c2cc(-c3cccc(OCC(=O)O)c3)[nH]c(=O)c2C#N)cc(OC)c1OC | 101% | 98.2% | 91% | 99.1% | 111% | 85.4% | 100% | 95.8% | 119% | 
6 | COc1ccc(C(=O)/C=C/c2ccccc2Br)cc1S(N)(=O)=O | -21.4% (active) | 21.5% | 20.6% | -18.7% (active) | 1.47% (active) | 76.8% | -81.4% (active) | -78% (active) | -72.8% (active) | -67% (active)
7 | Cc1c(C(=O)NNC(=O)c2ccc(Cl)cc2)nnn1-c1ccc(Br)cc1 | 102% | 97.1% | 91% | 98.4% | 107% | 91.6% | 100% | 98.8% | 104% | 97.6%
8 | C[C@H]1CN(C(=O)c2ccc3c(NNC(=O)c4ccncn4)nc4cc(F)c(F)cc4n23)CCN1 | 37.5% | 6.31% (active) | 32.2% | 18.7% | 6.66% (active) | 65.4% | 19.4% | -14.4% (active) | 9.98% (active) | 67.9%
9 | CN(C)c1ccnc(CNCCSC2(c3ccc(C(F)(F)F)cc3)c3ccccc3CCc3ccccc32)c1 | -31.8% (active) | -31.6% (active) | 8.82% (active) | -57.8% (active) | -80.5% (active) | -17.7% (active) | -27.6% (active) | -6.83% (active) | -83.7% (active) | -82.6% (active)
10 | CCN1C(=O)N(CC)C2NNC(Sc3c(C(=O)O)c4ccccc4n(C4CCCC4)c3=O)=NC21 (stereo not drawn) | 36.8% | 42% | 67.3% | 44.1% | 4.22% (active) | 73.4% | 28.2% | 22.9% | -31.1% (active) | 
11 | CCCCc1c(Nn2cnnn2)no[n+]1[O-] | 56.2% | 82% | 66.7% | 81.6% | 36.5% | 46.4% | 66.4% | 56.2% | 60.8% | -21.9% (active)
12 | COc1ccc([C@H](C)Nc2nc(Cl)nc3ccccc23)cc1 | 23.2% | 58.9% | 86% | 43.6% | 60.8% | 46.1% | 70.2% | 84.8% | 90.3% | 
13 | COc1ccc(NC(=O)Cn2c(/C=C/c3cccc([N+](=O)[O-])c3)nc3ccccc3c2=O)cc1 | 81.7% | 12.8% | 90.7% | 40.9% | 63% | -0.339% (active) | 84.7% | -15.8% (active) | 98.8% | 94.4%
14 | O=C1C(=Nc2ccc(F)c(Cl)c2)c2cccc3cccc1c23 | 90.9% | 91.9% | 85.2% | 81.2% | 78% | 96.9% | 89.6% | 91.8% | 94% | 
15 | N#Cc1ccc(/C=N/NC(=O)c2[nH]c3ccc(Br)cc3c2-c2ccccc2)o1 | 3.75% (active) | 22.9% | 41.3% | 16.6% | 1.47% (active) | -2.77% (active) | 12.7% | -1.06% (active) | -25.2% (active) | 
16 | COc1cc2oc(-c3cccc(NC(=O)[C@H](Cc4ccccc4)NC(=O)OC(C)(C)C)c3)cc(=O)c2c(OC)c1OC | 39.1% | 28% | 46.1% | 49% | 11.5% | 61.7% | 24.7% | 43.8% | 33.8% | 
17 | COc1ccccc1C(=O)NN1C(=O)/C(=C/C2=Cc3ccccc3OC2)SC1=S | 106% | 98.9% | 99.4% | 106% | 120% | 86.6% | 103% | 104% | 119% | 
18 | CC(=O)Nc1cccc(Nc2nc(NCc3ccccc3)c3ccccc3n2)c1 | -86.3% (active) | -84.3% (active) | -97.2% (active) | -90.8% (active) | -79.5% (active) | -83.5% (active) | -69% (active) | -89.1% (active) | -93.9% (active) | -83.8% (active)
19 | CCOP(=O)(OCCCl)c1nc(-c2ccc(C)cc2)oc1NCc1ccccc1 (stereo not drawn) | 75.3% | 88% | 84.6% | 93.9% | 73.2% | 75.5% | 66.5% | 81.9% | 83.5% | 
20 | COc1cc2c(c(OC)c1OC)C(=O)CC(c1cccc(NC(=O)c3cc(NC(=O)[C@H](CO)NC(=O)OC(C)(C)C)ccc3Cl)c1)O2 (stereo partly drawn) | 37.3% | 33% | 42.5% | 50.3% | 34.3% | 39.7% | 58.2% | 42.8% | 43% | 27.6%
21 | Cc1ccc([C@H]2C(C(=O)c3ccc(Cl)cc3)C3(N[C@@H]2c2ccccc2)C(=O)Nc2ccc(Cl)cc23)cc1 (stereo partly drawn) | 52.8% | 61.4% | 67.4% | 65.1% | 39.7% | 16.6% | 33.2% | 39.1% | 44.5% | 43.9%
22 | COc1cc2oc(-c3cccc(C(=O)Nc4ccc(Cl)cc4)c3)cc(=O)c2c(OCCNC(=O)[C@H](CCC(=O)OC(C)(C)C)NC(=O)OC(C)(C)C)c1OC | 106% | 95.9% | 98.4% | 95.3% | 101% | 84.2% | 92.8% | 93.4% | 117% | 89%
23 | O=C(N/N=C/c1ccc(-c2ccc(O)cc2)s1)c1[nH]c2ccc(Br)cc2c1-c1ccccc1 | 7.67% (active) | 27.6% | 29.8% | 21.2% | -18.3% (active) | -24.8% (active) | 23.8% | -28% (active) | -32.9% (active) | 18.6%
24 | COc1ccc(N2N=C(c3ccc4c(c3)OCO4)CC2c2cccc(NC(=O)CCNS(=O)(=O)c3ccc(Cl)cc3)c2)cc1 (stereo not drawn) | 32.6% | 30.8% | 51.8% | 50.2% | 22.3% | 32% | 33.4% | 43% | 29.2% | -80.7% (active)
25 | CSc1ccc(C(=O)Nc2ccc3nnn(/C(C#N)=C/c4ccccn4)c3c2)cc1 | -77.8% (active) | -53.4% (active) | 57.9% | -5.88% (active) | -40.1% (active) | -24.8% (active) | 15% | -90.3% (active) | -66.2% (active) | 
26 | CCN(CC)CCOc1ccc(Nc2ncc3cc(-c4ccc(O)c(C#N)c4)c(=O)n(C)c3n2)cc1 | 98% | 49.3% | 96.9% | 91.1% | 85.3% | -5.3% (active) | 94.8% | -51.2% (active) | 36.2% | 83.1%
27 | CSc1ccc(NC(=O)c2ccc3nn(/C(C#N)=C/c4ccccn4)nc3c2)cc1 | -90.9% (active) | -90.5% (active) | -54.5% (active) | -70.3% (active) | -64.5% (active) | -33.9% (active) | -71.8% (active) | -84.7% (active) | -79% (active) | 
